Data published in PubChem BioAssay.
Results with a measured potency or affinity are listed apart. Activity calls are given as the source filed them.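 Rule for the calls, unless noted: active = fitted dose curve reaches 40% lysis signal rise at or below the highest valid concentration tested for that sample; inconclusive = flat fit between 30% and 70%, or poor curve fit; inactive = signal falls, stays flat within 30%, or no crossing.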

Assays:
[1] = C. neoformans lysis by adenylate kinase leakage – AK release luminescence, cherry-picks, dose response (AID 687000); conditions: 4 h, 100% = twice the neutral-control signal; series mostly up to 15 µM;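 note: luminescent detection of adenylate kinase leaking from lysed yeast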
[2] = viability loss in HepG2 hepatoma cells – cell-based, cherry-picks, set 2, cytotoxicity control, dose response (AID 687002;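 active = a dose-response fit showing signal loss, with half-maximal concentration no higher than twice the top tested dose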); conditions: ATP luminescence (CellTiter-Glo), 48 h; series mostly up to 26 µM
[3] = viability loss in HeLa cells – cell-based, ATP luminescence, cherry-pick samples, cytotoxicity control, dose response (AID 687004;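 active = a fitted half-maximal concentration no higher than twice the top valid tested dose, with signal falling as cells die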); conditions: ATP luminescence (CellTiter-Glo), 48 h; series mostly up to 26 µM

Measured: outcome

CC(NC1CCCC1)C(=O)Nc1ccccc1-c1ccccc1 (stereo not given)
inactive: all assays above

CC=Cc1ccc2n(c1=O)C[C@@H]1[C@@H](CO)[C@H](C(=O)NCc3ccc4c(c3)OCO4)[C@H]2N1C(=O)C1CC1 (mixture of isomers)
inactive: all assays above

Fc1cccc(CCN2C(=S)NC[C@@H]2Cc2ccccc2)c1
inactive: all assays above

COc1ccc(CN(C)C[C@@H]2Oc3ccc(NC(=O)C4CC4)cc3C(=O)N([C@@H](C)CO)C[C@H]2C)cc1
inactive: all assays above

Cc1noc(C)c1S(=O)(=O)Nc1ccc2c(c1)C(=O)N([C@@H](C)CO)C[C@@H](C)[C@H](CN(C)Cc1ccc3c(c1)OCO3)OCCCC[C@H](C)O2
inactive: all assays above
